# Results as given in PubChem BioAssay (NCI).
# The panel holds about 83,000 compounds, 20% with a hit somewhere; the sample as a whole holds those more often.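 A percent growth of 40 corresponds to 60% growth inhibition; 0 means no net growth; -100 means all cells died. Active threshold: below 10.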 Active and inactive are the calls of the source.
# System: HL-60(TB) leukemia
# Assay: NCI-60 one-dose screen, 48 h (100 = growth as untreated, 0 = no growth, -100 = all killed)
# Settings: 10 µM unless noted
row,SMILES,growth
1,COc1cccc(-c2nc3sccn3c2-c2ccnc(NCCCNS(=O)(=O)c3cccc(Cl)c3)c2)c1,-9.87% (active)
2,COc1cccc(/C=C\C(=O)c2ccccc2)c1,43.9% (inactive)
3,CCN(CC)c1ccc(/C=N/NC(=O)c2ccccc2Nc2ccnc(C(F)(F)F)c2)c(O)c1,60% (inactive)
4,CC(=O)c1c(C)nc2ccccc2c1/C=C/c1cccc(C)c1,28.2% (inactive)
5,COc1ccc(Nc2nc(N)nc3c2CCN(Cc2ccc(OC)cc2OC)C3=O)cc1,59.1% (inactive)
6,COc1ccc(-c2nnc(SCC(=O)N3CCN(c4cc5c(cc4F)c(=O)c(C(=O)O)cn5C4CC4)CC3)o2)cc1OC,66.8% (inactive)
7,Cc1ccc(C2CC(c3cccc(Nc4ccncc4)c3)=Nc3c(N)nc(N)nc3N2)cc1 (centres undefined),33.7% (inactive)
8,O=c1c2c(c(=O)n1O)c1c3ccc[nH]c3nc1c1nc3[nH]cccc3c12,81% (inactive)
9,COc1ccc2[nH]c(=O)c(CNc3ccc(Nc4nccc(-c5ccc(Cl)cc5)n4)cc3)cc2c1,78.2% (inactive)
10,Cc1nn(-c2ccccc2)c2nc(N)c(C3=NCCO3)nc12,102% (inactive)
11,CCCCCCCC/C=C\CCCCCCCCOc1ccccc1CC(=O)NCC[N+]1(C)CCOCC1,67.2% (inactive)
12,CC(C)(O)c1cccc(F)c1,70.7% (inactive)
13,C[C@@H]1CN(c2nc3c(cc2F)c(=O)c(C(=O)O)cn3C(C)(C)C)C[C@H](C)N1,97% (inactive)
14,Nc1ccc(N)c2c1C(=O)c1cccc([N+](=O)[O-])c1C2=O,17.8% (inactive)
